The panel holds about 83,000 compounds, 20% with a hit somewhere; the sample as a whole holds those more often.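 Values shown are percent growth following 48 h exposure of cells in 96-well plates to a single concentration of compound; below 10 was considered active.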 Unmarked numbers belong to inactive results. The source made the active and inactive calls.
Legend:
Experiment in all cases: NCI-60 one-dose screen, 48 h (100 = growth as untreated, 0 = no growth, -100 = all killed)
Conditions in all cases: 10 µM unless noted
NCI-H23 lung = tested on: NCI-H23 lung
NCI-H226 lung = tested on: NCI-H226 lung
NCI-H322M lung = tested on: NCI-H322M lung
HOP-62 NSCLC = tested on: HOP-62 NSCLC
NCI-H460 lung = tested on: NCI-H460 lung
A549/ATCC NSCLC = tested on: A549/ATCC NSCLC
786-0 renal = tested on: 786-0 renal
COLO 205 colon = tested on: COLO 205 colon

| SMILES | growth (NCI-H23 lung) | growth (NCI-H226 lung) | growth (NCI-H322M lung) | growth (HOP-62 NSCLC) | growth (NCI-H460 lung) | growth (A549/ATCC NSCLC) | growth (786-0 renal) | growth (COLO 205 colon) |
| --- | --- | --- | --- | --- | --- | --- | --- | --- |
| CCCCCCC(C(=O)OCC)(C(=O)OCC)C1CCCCCC1 | 107% | 99.6% | 96.6% | 91.9% | 106% | 96% | 115% | 102% |
| O=C(CCl)NC1c2ccccc2Oc2ccccc21 | 70.4% | 98.1% | 97.9% | 75.5% | 64.8% | 71.7% | 77.2% | 103% |
| [N-]=[N+]=Nc1ncc(-c2ccc(C(F)(F)F)cc2)c(NC2CCCCCC2)n1 | 38% [100 µM] | 60.3% [100 µM] | 47.6% [100 µM] | 69.9% [100 µM] | 18.4% [100 µM] | 23.6% [100 µM] | 38.1% [100 µM] | 36.3% [100 µM] |
| N=C(c1ccccc1)N(Cc1ccccc1)Cc1ccccc1 | 92.9% | 104% | 84% | 97.1% | 98.3% | 90.3% | 86.5% | 88.2% |
| COc1ccc(/C=C2\CCCC3=C2N=C2SC=NN2C3c2ccc(OC)c(OC)c2)cc1OC (stereo not drawn) | 39.7% | 45.3% | 38.3% | 35.3% | 44% | 31.9% | 70.2% | 22.7% |
| C=C[C@]1(C)C=C2C(=O)[C@@]3(O)OC[C@@]4(CCCC(C)(C)C43O)C2(O)C(O)C1 (stereo partly drawn) | 80.1% | 81.4% | 108% | 107% | 82.5% | 76.4% | 38.2% | 9.48% (active) |
| CC(C)CCCCCOC(=O)c1ccccc1SSc1ccccc1C(=O)OCCCCCC(C)C | 108% | 97.3% | 132% | 99.8% | 108% | 99.2% | 104% | 109% |
| COC(=O)[C@@H]1[C@H](O)[C@H](C)[C@H](O)[C@H](C)/C=C\C=C(C)C(=O)Nc2c(C)c(OC(C)=O)c3c(c2O)C(=O)C(C)=C2OCOC(=C23)C(C)=C[C@@](C)(O)[C@H](O)[C@@H](C)[C@H]1OC(C)=O | 109% | 104% | 121% | -100% (active) | 110% | 98.6% | 111% | 116% |
| O=C(CCl)c1ccc2c(c1)CCCC2 | 105% | 108% | 94.3% | 107% | 107% | 101% | 90.6% | 113% |
| COCn1c(C(=O)OC)cc2oc(/C=C3/SC(=S)N(N)C3=O)cc21 | 103% | 115% | 77.5% | 122% | 105% | 105% | 96.5% | 110% |
| CC(O)CN(CC(C)O)N(CC(C)O)CC(C)O (stereo not drawn) | 108% | 97.5% | 107% | 101% | 106% | 95.5% | 99.5% | 109% |
| CC[N+](C)(C)N | 114% | 89.9% | 93.2% | 111% | 108% | 105% | 100% | 112% |
| CC(=O)N1CCN(CCNC(=O)n2cc(-c3ccncc3)c(-c3cc(O)cc(Cl)c3)n2)CC1 | 99.7% | 102% | 106% | 94.2% | 89% | 102% | 67.8% | 86.8% |
| CCC(C)CC(N)O (stereo not drawn) | 105% | 98% | 116% | 122% | 108% | 106% | 105% | 109% |
| CN(C)CCOC(=O)C(C)(C)C | 114% | 98% | 107% | 112% | 103% | 101% | 110% | 116% |
| COc1ccc(C2CC(=O)c3c(O)cc(OC4OC(COC5OC(C)C(O)C(O)C5O)C(O)C(O)C4O)cc3O2)cc1O (stereo not drawn) | 105% | 105% | 81.7% | 10.3% | 110% | 98.3% | 100% | 112% |

| SMILES | growth (NCI-H23 lung) | growth (NCI-H226 lung) | growth (NCI-H322M lung) | growth (HOP-62 NSCLC) | growth (NCI-H460 lung) | growth (A549/ATCC NSCLC) | growth (786-0 renal) | growth (COLO 205 colon) |
| --- | --- | --- | --- | --- | --- | --- | --- | --- |
| COc1cccc(NC(=O)NCCNc2nccc(-c3c(-c4ccc(F)cc4)nc4sccn34)n2)c1 | 89.9% | 85.9% | 115% | 99.4% | 58.8% | 54.4% | 63% | 69.3% |
| O=CN/N=C/c1ccc(Cl)c([N+](=O)[O-])c1 | 26.5% | 35.4% | 28.6% | 20.8% | 8.54% (active) | 14.5% | 31.6% | 26% |
| COC(=O)CC(=O)C(=O)OC | 103% | 97.7% | 107% | 103% | 104% | 104% | 95.2% | 114% |
| COc1ccc2cn3c4ccc(O)cc4[nH]c(=O)c3c2c1 | 25.3% | 54.7% | 41% | 25.8% | -48.7% (active) | 19.3% | 24.1% | -7.26% (active) |
| O=C(O)CS(=O)c1ccc(Cl)cc1 (stereo not drawn) | 106% | 103% | 87.7% | 101% | 104% | 103% | 95.7% | 107% |
| NCCCOc1cc(Cl)ccc1NC(=O)c1cc2ccccc2cc1OCCCN | -62.3% (active) | -28.9% (active) | -1.29% (active) | -94.3% (active) | -91% (active) | -93.6% (active) | -89.2% (active) | -88% (active) |
| O=C(OCC1CC2(Cl)C(Cl)=C(Cl)C1(Cl)C2(Cl)Cl)C1C(C(=O)OCC2CC3(Cl)C(Cl)=C(Cl)C2(Cl)C3(Cl)Cl)C2(Cl)C(Cl)=C(Cl)C1(Cl)C2(Cl)Cl (stereo not drawn) | 105% | 99.2% | 98.4% | 108% | 114% | 103% | 94% | 99.7% |
| COc1cc(-c2nn(-c3ccc(NC(=O)Nc4ccc(Cl)c(Cl)c4)cc3)cc2-c2ccncc2)ccc1Cl | 22.9% | 52.6% | 68.4% | 47.5% | 7.14% (active) | 25.8% | 4.3% (active) | 20.1% |
| C/C(=C\c1ccc2ccccc2c1)[N+](=O)[O-] | 74.6% | 67% | 78.2% | 98.7% | 98.8% | 97.3% | -62.9% (active) | -26.9% (active) |
| CCOC(=O)c1csc(-c2ccc(COC(=O)c3ccccc3)o2)n1 | 108% | 104% | 93.2% | 99.5% | 109% | 99.7% | 102% | 114% |
| Cc1ccc(NC(=O)CCl)cc1Cl | 89.2% | 103% | 97.1% | 98.9% | 105% | 106% | 117% | 122% |
| N#CCc1ncc(-c2ccc(C(F)(F)F)cc2)c(NC2CCCCCC2)n1 | 25.7% [100 µM] | 55.3% [100 µM] | 68.1% [100 µM] | 71.7% [100 µM] | 8.28% [100 µM] (active) | 21.1% [100 µM] | 28.6% [100 µM] | 18.7% [100 µM] |
| C=CN(C)S(C)(=O)=O | 32.2% | 91.2% | 39.5% | 22.6% | 17.8% | 34.5% | 39.5% | 111% |
| COc1ccc(C(=O)N2N=C(c3ccc(Br)cc3)CC2c2cn(-c3ccccc3)nc2-c2ccccc2)cc1 (stereo not drawn) | 42.4% | 88.9% | 78% | 22.6% | 41.8% | 22.8% | 74% | 26.2% |
| CC(=O)NCCN | 111% | 97.5% | 108% | 108% | 109% | 96.6% | 98.3% | 106% |

— PubChem BioAssay (NCI)
